Test results as given in PubChem BioAssay AID488815 (Broad Institute, 2010).
Potency and affinity values are given separately. Inconclusive results are not listed. Calls of active or inactive are those of the source. No rule for the calls is given here.

target: CAAX prenyl protease 1 (Saccharomyces cerevisiae (strain ATCC 204508 / S288c)) (UniProt P47154); assay: Ste24 protease inhibitors, dose response, biochemical, S. cerevisiae, plate reader, cherry-pick (AID 488815); conditions: yeast Ste24 protease activity; series mostly up to 10 µM
Sequence (P47154 whole entry, looked up): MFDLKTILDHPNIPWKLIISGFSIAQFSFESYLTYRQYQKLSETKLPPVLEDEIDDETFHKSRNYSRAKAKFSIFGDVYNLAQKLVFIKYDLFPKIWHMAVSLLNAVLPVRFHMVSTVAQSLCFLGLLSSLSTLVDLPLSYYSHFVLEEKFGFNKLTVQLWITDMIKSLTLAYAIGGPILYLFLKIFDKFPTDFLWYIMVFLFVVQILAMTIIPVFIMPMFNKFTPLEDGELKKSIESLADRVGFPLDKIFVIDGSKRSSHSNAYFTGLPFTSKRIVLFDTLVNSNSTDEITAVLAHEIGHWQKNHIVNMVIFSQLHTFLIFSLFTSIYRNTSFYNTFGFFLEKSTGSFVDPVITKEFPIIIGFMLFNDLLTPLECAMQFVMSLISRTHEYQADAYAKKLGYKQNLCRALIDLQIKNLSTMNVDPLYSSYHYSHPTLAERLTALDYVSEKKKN

outcome, inactive:
O=C1NC2(C=Cc3c(ccc4ccccc34)O2)Oc2ccccc21 (stereo not given)
Cc1nc(-c2ccc(Cl)cc2)sc1C1(C)CC(c2ccccc2Br)=NO1 (stereo not given)
CCn1cc(/C=C(\NC(=O)c2ccccc2F)C(=O)N2CCOCC2)c2ccccc21
CCOC(=O)c1c(NC(=O)COc2ccccc2F)sc2c1CC(C)(C)NC2(C)C
O=C(C1CCC(=O)N(C2CC2)C1)N1CCN(c2ccccc2Cl)CC1 (stereo not given)
CCn1c(COc2cccc(C)c2)nnc1SCC(=O)NC1CCCC1
Cc1cccc(N2C(=O)c3cccc4c(N5CCCCC5)c([N+](=O)[O-])cc(c34)C2=O)c1C
O=C(O)c1ccc2cccc(Cl)c2c1O
CC1(C)CC2CC(C)(CN2S(=O)(=O)c2ccc(N)cc2)C1 (stereo not given)
O=C(Nc1ccc2c(c1)CCC2)c1ccccc1Br
Cc1cc2cc(C(=O)N3CCc4c([nH]c5ccccc45)C3c3ccccn3)ccc2o1 (stereo not given)
CCOc1ccc(OCC)c(NC(=O)c2nnn(CC(=O)Nc3cc(C)cc(C)c3)c2N)c1
CC(=O)N[C@@H](C)c1nc2ccccc2n1CCCN1CCN(c2nc(-c3ccc(C)cc3)cs2)CC1
CC(=O)N1c2ccc([N+](=O)[O-])cc2NC(=O)CC1C (stereo not given)
CC(=O)c1c(C)oc2ccc(NS(=O)(=O)c3ccc(C(=O)O)cc3)cc12
CC(C)c1c(C(=O)N/N=C/c2cccc3ccccc23)nnn1-c1nonc1N
O=C(Nc1ccc(N2CCOCC2)c(Cl)c1)c1cc2ccccc2o1
COc1cccc(/C=N/NC(=O)c2nnn(-c3nonc3N)c2C(C)C)c1OCc1ccc(F)cc1
COC(C/C=C/[C@H](O)[C@@H](C)OCc1ccccc1)OC
NS(=O)(=O)c1ccc(NC(=O)/C=C/c2cn(-c3ccccc3)nc2-c2cccc(Cl)c2)cc1
CCCOc1ccccc1C(=O)NCCCC(=O)O
O=C(O)CCCC[C@@H]1SC[C@@H]2NC(=O)N[C@@H]21
COc1nc(-c2ccccc2)ccc1-c1noc(-c2ccccc2F)n1
CCN(Cc1ccccc1)S(=O)(=O)c1ccc(C(=O)N(CCCN(C)C)c2nc3c(C)c(C)ccc3s2)cc1
CCCCCCCCNC(C)C(O)c1ccc(SC(C)C)cc1 (stereo not given)
Cc1nc(SC(C(=O)c2ccccc2)c2ccccc2)nc2ccccc12 (stereo not given)
Cc1ccc(S(=O)(=O)Nc2ccccc2C(=O)NCC2CCCO2)cc1 (stereo not given)
Cc1ccc(C(=O)N2N=C(c3ccccc3O)CC2c2ccccc2)cc1 (stereo not given)
Cc1cccc(N2CCc3c2nc2ccc(Br)cc2c3N)c1
COc1ccc(S(=O)(=O)NCC2CCCO2)cc1NC(=O)c1ccccc1F (stereo not given)
CC(C)(C)OC(=O)N1CCC(c2cc(=O)n3[nH]cc(C(=O)Nc4ccc(F)c(Cl)c4)c3n2)CC1
CCN(CC)CCN(C(=O)c1ccc2ccccc2c1)c1nc2ccc(F)cc2s1
O=C(COc1ccccc1)Nc1cccc(-c2nc3cc4ccccc4cc3[nH]2)c1
COC(C/C=C/[C@H](O)[C@H](C)OCc1ccccc1)OC
CCCCNC(=S)N=Nc1c(O)n(Cc2ccccc2)c2ccccc12
CC(Cc1cccs1)NC(=O)Nc1ccc([N+](=O)[O-])cc1 (stereo not given)
CC1CCN(C(=O)C2CCN(S(=O)(=O)c3ccc(-n4cnnn4)cc3)CC2)CC1
COC(C[C@@H]1O[C@@H]1C(=O)[C@@H](C)OCc1ccccc1)OC
Cc1cc(-c2ccccc2)n2nc(C)c(C#N)c2n1
C=C(C)CSc1nc2sc3c(c2c(=O)n1-c1ccc(OC)cc1)CCN(C)C3
